Source: PubChem BioAssay (The Scripps Research Institute Molecular Screening Center)
This is a sample that favours compounds with a hit; in the whole collection about 3.4% have one here.
FBW7 activator = activators of human E3 ligase FBW7 | actives 0.13% (n = 650,000) | normalized activity (activation), % at 26.1 µM | AlphaScreen FBW7–phospho-cyclin E peptide binding, activator screen | Q969H0; in the data active = normalized activity above about 1.9%;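 also: purified mutant Fbw7 with reduced substrate affinity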
GPR151 ag = human GPR151 activation. Q8TDV0. PathHunter beta-arrestin GPR151 cells, luminescence. activation, % at 11.2 µM. actives 1% (n = 650,000). AID 1508602; in the data active = activation above about 4.9%
TEAD-YAP inh = TEAD-YAP interaction inhibition; HEK-TIYL cells, TEAD-Gal4/YAP UAS-luciferase luminescence; inhibition, % at 9.12 µM; actives 1.4% (n = 640,000); AID 1259422; in the data active = inhibition above about 32%
MITF primary = human MITF inhibition, primary screen; AlphaScreen MITF homodimerization, bead proximity signal; inhibition, % at 2.6 µM; actives 0.91% (n = 650,000); in the data active = inhibition above about 50%
GPR151 conf act = human GPR151 activation, confirmation screen. shares compounds with GPR151 ag. GPR151 PathHunter beta-arrestin cells, luminescence, 90 min; % of EA-reagent control over plate median. activation, % at 11.2 µM. 6,700 tested, under 10 active. AID 1508609;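 active = mean percent activation across replicates above the confirmation screen cutoff of 4.91%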
GPR119 counter = GPR119 activation, counter-screen for GPR151 activators; shares compounds with GPR151 ag; GPR119 PathHunter beta-arrestin cells, luminescence, 90 min; 0 = compound-well median, 100 = enzyme-acceptor control; activation, % at 11.2 µM; actives 0.3% (n = 6,700); AID 1508611;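 active = mean percent activation in the counterscreen above 29.09%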;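 also: counterscreen on off-target GPR119 to flag nonselective hits from the GPR151 activator screen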
Target sequence (Q8TDV5 whole entry, looked up): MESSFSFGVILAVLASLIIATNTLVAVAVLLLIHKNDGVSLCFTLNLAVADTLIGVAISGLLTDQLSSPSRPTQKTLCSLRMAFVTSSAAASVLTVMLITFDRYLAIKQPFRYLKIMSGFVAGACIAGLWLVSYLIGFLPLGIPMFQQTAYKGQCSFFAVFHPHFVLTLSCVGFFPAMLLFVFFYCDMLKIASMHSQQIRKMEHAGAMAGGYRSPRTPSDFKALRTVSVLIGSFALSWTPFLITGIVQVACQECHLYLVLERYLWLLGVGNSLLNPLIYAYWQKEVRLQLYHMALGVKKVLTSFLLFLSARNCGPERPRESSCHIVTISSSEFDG
Hits are given with their value; n = inactive; x = not tested or not shown.

SMILES	FBW7 activator	GPR151 ag	TEAD-YAP inh	MITF primary	GPR151 conf act	GPR119 counter
CC(=O)Nc1ccc(NC(=O)c2oc3cc(C)c(C)cc3c2C)cc1	n	23	n	n	n	n
O=c1[nH]cc(N=Cc2ccc([N+](=O)[O-])cc2)c(=O)[nH]1	n	6.5	n	n	n	n
CC(C)c1ccc(NC(=O)C2C3C=CC4(O3)C2C(=O)N(CCCN2CCOCC2)C4C(=O)NC2CCCCC2)cc1 (centres undefined)	n	5.5	n	n	n	n
O=C(N/N=C/c1ccc(O)c(O)c1)c1cc(O)cc(O)c1	n	n	n	n	x	x
CCOC(=O)C1=C(O)/C(=C/c2ccc3c(c2)OCO3)N=C1C	n	n	n	n	x	x
CCc1nnc(SCC(=O)N2c3ccccc3Sc3ccccc32)n1N	n	n	n	n	x	x
Cc1ccc(-c2csc(N3CCN(CC(=O)Nc4ccc([N+](=O)[O-])cc4)CC3)n2)cc1	n	7.0	n	n	n	n
COc1cc(/C=C2\SC(=S)N(Cc3cccnc3)C2=O)cc([N+](=O)[O-])c1O	n	n	n	n	x	x
COc1cccc(CNC(=O)c2cc3ccc(-c4cn[nH]c4)cc3n2CCCO)c1	n	5.5	n	n	n	n
Cc1cccc(NC(=O)c2c(C(=O)O)cccc2[N+](=O)[O-])n1	n	n	n	n	x	x
Cc1cccc(NC(=O)CSc2nc3c(c(=O)n2-c2ccc(F)cc2)SCC3)c1	n	6.5	n	n	n	n
CCOC(=O)c1c(/N=C/c2nc(-c3ccco3)oc2O)sc2c1CCC2	n	n	n	n	x	x
CCN=C1S/C(=C/c2ccc(-c3ccc(Cl)cc3C(=O)O)o2)C(=O)N1CC	n	n	n	n	x	x
O=c1c2ccccc2ncn1Cc1c(F)cccc1F	n	4.9	n	n	n	n
N#C/C(=C\c1cccc([N+](=O)[O-])c1)C(N)=O	n	5.7	n	n	n	n
COC(=O)c1sc2cc([N+](=O)[O-])cc(Sc3ccccc3)c2c1-n1cccc1	n	5.7	n	n	n	n
COCCn1c(SCC(=O)Nc2ccc(C)c(C)c2)nnc1C(C)C	n	8.2	n	n	n	n
CCCn1c2ccccc2c2nnc(SC)nc21	n	n	n	n	x	x
CCCn1cc(-c2ccnc(Nc3ccc(-n4cnc(C)n4)cc3)c2)c(-c2ccc(F)cc2)n1	n	n	n	n	x	x
N#CC1=C(N)Oc2cc(N)ccc2C1c1ccc(C(F)(F)F)cc1 (centres undefined)	n	n	n	n	x	x
CCNc1nc(NCC)n2c(SCC(=O)Nc3ccccc3C)nnc2n1	n	6.8	n	n	n	n
Cc1ccc(C(O)CNC(=O)Nc2ccccc2Cl)o1 (centres undefined)	n	n	n	n	x	x
CCCCOC(=O)C1C2C=CC3(CN(C4CCCCC4)C(=O)C13)O2 (centres undefined)	n	5.8	n	n	n	n
C=CSc1sc(Cl)c(N2CCC3(CC2)OCCO3)c1[N+](=O)[O-]	n	5.2	n	n	n	n
OC1CCN(c2ccnc3c(-c4ccc(F)cc4)cnn23)CC1	n	n	n	n	x	x
SMILES	FBW7 activator	GPR151 ag	TEAD-YAP inh	MITF primary	GPR151 conf act	GPR119 counter
Cc1nccn1CCCNCc1ccc(OCC(O)CN2CCCCC2)cc1 (centres undefined)	n	n	n	n	x	x
CCc1c(C)nc2c(C(=O)NCc3ccc(F)cc3)c[nH]n2c1=O	n	n	n	n	x	x
CC(=O)N1CCC2(CC1)N=C(C)C(c1ccccc1)=N2	n	7.1	n	n	n	n
COc1ccc(NS(=O)(=O)c2ccc(F)cc2)c(OC)c1	n	n	n	n	x	x
CN(C(=O)Cc1ccccc1)N(C)C(=O)Cc1ccccc1	n	5.0	n	n	n	n
Cc1cccc(C)c1NC(=O)C(=O)NCCc1ccc(F)cc1	n	6.4	n	n	n	n
CCCC(c1nnnn1C(C)(C)C)N1CCN(c2nc3ccccc3s2)CC1 (centres undefined)	n	n	n	n	x	x
COc1ccc(S(=O)(=O)N2CCC(N3CCCCC3)CC2)cc1OC	n	6.3	n	n	n	n
Cc1nn(-c2ccccc2)c2c1C(c1ccc3c(c1)OCO3)C(C#N)=C(N)O2 (centres undefined)	n	n	n	n	x	x
COc1cc(CN2CCCN(C)CC2)cc2c1OCO2	n	n	n	n	x	x
COc1ccc(C(=O)N(C)c2ccccc2)cc1S(=O)(=O)N1CCCC1	n	5.2	n	n	n	n
Cn1cccc1C(=O)NC(=O)CSc1cccc[n+]1[O-]	n	4.9	n	n	n	n
Cc1ccc(/C=C/C2=NC(=C\c3ccc(Br)cc3)/C(=O)O2)cc1	n	n	n	n	x	x
COCCCNC(=O)c1cccnc1SCc1ccccc1Cl	n	5.5	n	n	n	n
O=C(NCCN1CCCC1)C1(S(=O)(=O)c2ccc(Cl)cc2)CC1	n	n	n	n	x	x
CC(=O)Nc1ccc(Nc2c(-c3ccc4c(c3)OCC(=O)N4)c(=O)c2=O)cc1	n	8.7	n	n	n	n
CCCCCCCC(=O)NNC(=O)c1ccc(Cl)cc1	n	n	n	n	x	x
COC(=O)c1cnn(C(=O)c2ccc(OC)cc2)c1N	n	6.2	n	n	n	n
CCCOc1ccc(/C=N/NC(=O)c2n[nH]c(=O)c3ccccc23)cc1OC	n	n	n	n	x	x
CCCOc1ccccc1-c1nc(=S)[nH][nH]1	n	n	n	n	x	x
Cc1nc(C(=O)NCC2CCC3(CCN(Cc4ccc5cccnc5c4)CC3)O2)cs1 (centres undefined)	n	n	n	n	x	x
Cc1cccc(NC(=O)c2nc[nH]c2C(=O)Nc2cccc(C)c2)c1	n	6.6	n	n	n	n
CC1=NN(c2ccc(C)cc2)C(=O)/C1=C/c1ccc2c(c1)OCO2	n	5.3	n	n	n	n
Cc1ccccc1-c1nnc2n1N=C(c1ccc(Cl)cc1)CS2	n	6.6	n	n	n	n
COc1ccc(-c2noc(CSc3nnc(-c4c[nH]c5ccccc45)n3C)n2)cc1OC	n	n	n	n	x	x
O=C(NOC(=O)c1ccccc1Br)c1ccc(Cl)cc1	n	8.0	n	n	n	n
